Most compounds without a hit are left out; they make up all but 8% or so of the library.
MARV entry inh: Marburg virus entry inhibition; Marburg virus pseudotyped entry inhibition, cell reporter; Potency, µM (series often up to 37.8 µM), usual class: inhibitors; 1.8% of 300,000 active; AID 540276; calls by dose curve; tested in HEK293 cells
HCMV inh: human cytomegalovirus inhibition; 4.5% of 410,000 active; activity change, negative = inhibition, % at 57.5 µM; HFF cells, HCMV-luciferase reporter, 72 h; hits give low values; in the data active = activity change below about -60%; inconclusive = no clear call, values can overlap the other calls; inactive = above about -39%
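Cell-based, HFFs, 1000 cells/well, 16 h 37C; cpds in DMSO + HCMV-luc, MOI 1 PFU/cell; 72 h 37C; OneGlo luminescence after 5 min RT; norm. to buffer vs Salinomycin 10uM.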
Lassa entry inh: inhibitors of Lassa virus binding or cell entry; Lassa virus pseudotype entry inhibition, cell reporter; 1.2% of 300,000 active; Potency, µM (highest dose often 37.9 µM), actives largely listed as inhibitors; calls by dose curve; tested in HEK293 cells; note: nearly all actives have a fitted effect of over 50% in size
SARS PLP yeast: SARS-CoV PLP inhibition in yeast. 0.19% of 330,000 active. S. cerevisiae expressing SARS-CoV PLpro, growth rescue. Potency, µM (doses to about 32.9 µM), actives largely listed as activators; calls by dose curve; note: nearly all actives have a fitted effect of over 55% in size
FMDV inh: antivirals against foot and mouth disease virus; FMDV antiviral cell-based qHTS; Potency, µM (doses to about 57.9 µM), actives largely listed as inhibitors; 1.2% of 410,000 active; calls by dose curve; tested in HEK293T cells; note: read-out not given here; nearly all actives have a fitted effect of over 45% in size
HCV inhibitor: inhibitors of hepatitis C virus infection. Huh7.5.1 HCVcc-Cre infection, luciferase reporter, 44 h. Potency, µM (doses to about 41.8 µM), usual class: inhibitors. 3.4% of 340,000 active. AID 651820; active = well fitted inhibition curve with a large enough effect; inconclusive = small, poorly fitted or top-dose-only effect, or another doubt; inactive = no such curve, though single readings can be large or run the other way
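Seed cells (1,000/well) for 4 h; treat with compound and infect with HCVcc-Cre, moi about 0.5. Incubate 44 h, then detect luciferase activity.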
Numbers stand for hits; ! = a repeat was not active; [ ] = remark or other dose.

Results for CC(C)c1nc2oc3c(NCC4CCCO4)ncnc3c2c2c1CCC2 (centres undefined) ?
MARV entry inh: inconclusive; HCMV inh: inactive; Lassa entry inh: inconclusive; SARS PLP yeast: inactive; FMDV inh: inconclusive; HCV inhibitor: 11µM

Results for Cc1cc(C)cc(NC(=O)Cn2nnc(-c3ccccc3F)n2)c1 ?
HCMV inh: inactive; Lassa entry inh: inactive; FMDV inh: inactive

What do the screens show for `O=C(CCl)Nc1ccc2c(c1)OCO2`?
MARV entry inh: inconclusive; HCMV inh: -61; Lassa entry inh: inconclusive; SARS PLP yeast: inactive; FMDV inh: inconclusive; HCV inhibitor: inconclusive

How did CC1CN(Cc2cccn2-c2cccnc2)Cc2cc(Cl)ccc2O1 (centres undefined) do in these assays?
FMDV inh: inactive

What do the screens show for `Oc1ccc(/C=N/NC(=S)NC2CC3CCC2C3)cc1` (centres undefined)?
MARV entry inh: inconclusive; HCMV inh: inactive; Lassa entry inh: 11.2µM; SARS PLP yeast: inactive; FMDV inh: inactive; HCV inhibitor: inactive

Results for CCN(CC)c1ccc(NC(=O)c2cc(C)nc3c2c(C)nn3-c2ccc(C)cc2)c(C)c1 ?
HCMV inh: inactive; Lassa entry inh: inconclusive; FMDV inh: inactive

Results for Cc1ccc(CN2CCc3nnc(C(NS(C)(=O)=O)C(C)C)n3CC2)cc1C (centres undefined) ?
FMDV inh: inactive

How did COc1ccc(/C=C/C(=O)Nc2ccc(Cl)c(Cl)c2)cc1OC do in these assays?
HCMV inh: -81.5; Lassa entry inh: inactive; FMDV inh: inconclusive

Results for Cc1ccc(C)c(NC(=O)CCc2nc3cccnc3n2Cc2cccs2)c1 ?
MARV entry inh: inactive; HCMV inh: inactive; Lassa entry inh: inactive; FMDV inh: inactive

Results for COCCn1c(=N)c(C(=O)NCC2CCCO2)cc2c(=O)n3ccccc3nc21 (centres undefined) ?
MARV entry inh: inactive; HCMV inh: inactive; Lassa entry inh: inactive; FMDV inh: inactive

How did Cc1ccc(Cl)cc1NC1=C/C(=N\S(=O)(=O)c2cccs2)c2ccccc2C1=O do in these assays?
MARV entry inh: inconclusive; HCMV inh: -99; Lassa entry inh: 6.5µM; SARS PLP yeast: inactive; FMDV inh: 14µM; HCV inhibitor: 10µM

What do the screens show for `COc1cc(/C=C/c2ccc(O)cc2)cc(OC)c1`?
HCMV inh: inactive; SARS PLP yeast: inactive; FMDV inh: inactive; HCV inhibitor: 13µM

What do the screens show for `CCCOc1ccccc1C1Oc2nc(SC)nnc2-c2ccccc2N1C(C)=O` (centres undefined)?
MARV entry inh: inactive; HCMV inh: inactive; Lassa entry inh: inconclusive; FMDV inh: inactive

What do the screens show for `COc1ccc(NC(=O)CSc2ncccc2C(=O)OC(C)C)cc1OC`?
MARV entry inh: inconclusive; HCMV inh: -87; Lassa entry inh: inconclusive; SARS PLP yeast: inactive; FMDV inh: inconclusive; HCV inhibitor: 7.9µM

What do the screens show for `C#CCSc1nnnn1-c1cccc(Cl)c1`?
MARV entry inh: 3.2µM; HCMV inh: inactive; Lassa entry inh: inconclusive; SARS PLP yeast: inactive; FMDV inh: inactive; HCV inhibitor: 25µM

What do the screens show for `O=S(=O)(c1ccccc1)N1CCC[C@@]2(CCN(c3cccc(-c4ccccc4)c3)C2)C1`?
FMDV inh: inactive

What do the screens show for `CC(=O)c1cccc(N=Nc2c(C)[nH]c3ccccc23)c1`?
MARV entry inh: inactive; HCMV inh: inactive; Lassa entry inh: inactive; SARS PLP yeast: inactive; FMDV inh: inactive; HCV inhibitor: inconclusive

Results for Clc1ccc(OCc2cc(-c3ccccc3)no2)c(Cl)c1 ?
MARV entry inh: 7.08µM; HCMV inh: inactive; Lassa entry inh: 11.2µM; SARS PLP yeast: inactive; FMDV inh: inactive; HCV inhibitor: inactive

Results for CN1CC[C@@]2(C)c3cc(O)ccc3N(C)C12 (some centres undefined) ?
MARV entry inh: 7.9µM; Lassa entry inh: 8.2µM

What do the screens show for `CC(C)OCCCn1c(=O)c2ccccc2n2c(CCC(=O)N3CCN(c4ccccn4)CC3)nnc12`?
HCMV inh: inactive; SARS PLP yeast: inactive; FMDV inh: inactive; HCV inhibitor: inconclusive

Results for CCN(CC)CCCNC(=O)CSc1nc(-c2cccs2)cc(C(F)(F)F)n1 ?
MARV entry inh: inactive; HCMV inh: inconclusive; Lassa entry inh: inconclusive; SARS PLP yeast: inactive; FMDV inh: inactive; HCV inhibitor: inconclusive

Results for COc1ccc(-n2ncc3c(N4CCN(c5cccc(C)c5)C(C)C4)ncnc32)cc1 (centres undefined) ?
HCMV inh: -66.3; Lassa entry inh: inconclusive; FMDV inh: 20µM

Results for COc1cc([C@H](O)CO)ccc1O ?
MARV entry inh: inactive

How did O=C1c2cccnc2C(Nc2ccc(Cl)cc2)N1Cc1cccs1 (centres undefined) do in these assays?
MARV entry inh: inconclusive; HCMV inh: -64.7; Lassa entry inh: inactive; SARS PLP yeast: inactive; FMDV inh: inactive; HCV inhibitor: inactive

How did CC(CCN1CCCCc2nc(C)c(C)cc21)=NOC[C@@H](O)[C@H]1O[C@@H]2OC(C)(C)O[C@H]2[C@@H]1O do in these assays?
MARV entry inh: inactive; Lassa entry inh: inconclusive

What do the screens show for `COC(=O)Cn1c(CN(C)Cc2ccccc2)nc2c1c(=O)n(C)c(=O)n2C`?
HCMV inh: inactive; SARS PLP yeast: inactive; FMDV inh: inconclusive; HCV inhibitor: inactive

What do the screens show for `O=C(CN1C(=O)c2ccccc2S1(=O)=O)c1ccc(F)cc1`?
HCMV inh: -67.5; SARS PLP yeast: inactive; FMDV inh: inactive; HCV inhibitor: inactive

How did COc1cccc(Cn2cccc(NC(=O)Nc3ccc(C#N)cc3)c2=O)c1 do in these assays?
MARV entry inh: inconclusive; HCMV inh: -66; Lassa entry inh: inconclusive; SARS PLP yeast: inactive; FMDV inh: 18µM; HCV inhibitor: 4µM

Results for C=C(C(C)=O)C(O)C=Cc1ccco1 (centres undefined) ?
MARV entry inh: inactive

Results for O=C(COC(=O)c1cc([N+](=O)[O-])ccc1N1CCCC1)Nc1ccccc1OC(F)F ?
MARV entry inh: inactive; HCMV inh: inactive; Lassa entry inh: inactive; SARS PLP yeast: inactive; FMDV inh: inconclusive; HCV inhibitor: 13µM

What do the screens show for `COc1ccc(CCNC(=O)c2ccc3c(c2)N(Cc2cccc(Cl)c2)C(=O)CS3)cc1OC`?
MARV entry inh: inconclusive; HCMV inh: -61; Lassa entry inh: inconclusive; FMDV inh: inactive

What do the screens show for `Cc1ccc(S(=O)(=O)N(C)Cc2nc(-c3ccccc3)oc2C)cc1`?
HCMV inh: inactive; Lassa entry inh: inactive; FMDV inh: inactive

How did CCc1ccc(S(=O)(=O)c2nnn(-c3cccc(C)c3)c2N)cc1 do in these assays?
MARV entry inh: inactive; HCMV inh: inactive; Lassa entry inh: inactive; FMDV inh: inactive

Results for COc1ccc(COC(=O)N/N=C2/C[C@@H](O)[C@@H](O)[C@@H]3[C@@H]4C(=O)N(Cc5ccc6c(c5)OCO6)C(=O)[C@H]4CC[C@@H]23)cc1 ?
MARV entry inh: inactive

Source: PubChem
